Assay [1] is described as follows: Quantitative High-Throughput drug screen in 47 multiple myeloma cell lines against the NCATS MIPE library collection: KMS12PE_JCRB cell viability assay (AID 1918972). Note: nearly all actives have a fitted effect of over 30% in size. An outline of the steps:
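Myeloma cells (500 per well) were exposed to MIPE 4.0 compounds by pin transfer and incubated 48 hours at 37C, 5% CO2. Viability was read as ATP by CellTiter-Glo luminescence, normalised to DMSO (100%) and media-only (0%) wells.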

Assay [2] can be described thus: Quantitative High-Throughput drug screen in 47 multiple myeloma cell lines against the NCATS MIPE library collection: KMS20_JCRB cell viability assay (AID 1918973). Note: nearly all actives have a fitted effect of over 45% in size. The essentials: (§1)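 Relative luminescence from CellTiter-Glo served as the viability signal, referenced to DMSO-treated (100%) and cell-free medium (0%) controls. Treatment lasted 48 hours at 37C with 500 cells per well.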

Assay [3] in a line: Quantitative High-Throughput drug screen in 47 multiple myeloma cell lines against the NCATS MIPE library collection: KMS26_JCRB cell viability assay (AID 1918975). Note: nearly all actives have a fitted effect of over 45% in size. An outline of the steps: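 Approved and investigational drugs from MIPE 4.0 were added by pin tool to 500 cells per well. After 48 hours at 37C, ATP-based CellTiter-Glo luminescence indicated remaining viability.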

A short description of assay [4]: Quantitative High-Throughput drug screen in 47 multiple myeloma cell lines against the NCATS MIPE library collection: MMM1_PLB cell viability assay (AID 1918976). Note: nearly all actives have a fitted effect of over 35% in size. An outline of the steps: (§2)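 Myeloma cells (500/well) treated with MIPE 4.0 compounds for 48 h at 37 °C, 5% CO2. Viability read as ATP via CellTiter-Glo luminescence after 5 min at RT; DMSO-only wells = 100%, media-only = 0% viability.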

Assay [5] is described as follows: Quantitative High-Throughput drug screen in 47 multiple myeloma cell lines against the NCATS MIPE library collection: KMS21BM_JCRB cell viability assay (AID 1918974). As to conditions: ATP luminescence, 48 h; viability: at 45.8 µM (top of the series). The essentials: as §1
A short description of assay [6]: Quantitative High-Throughput drug screen in 47 multiple myeloma cell lines against the NCATS MIPE library collection: MOLP8_DSMZ cell viability assay (AID 1918977). Note: nearly all actives have a fitted effect of over 45% in size. The essentials: as §2
The nature of assay [7]: Quantitative High-Throughput drug screen in 47 multiple myeloma cell lines against the NCATS MIPE library collection: NCIH929_DSMZ cell viability assay (AID 1918978). Note: nearly all actives have a fitted effect of over 35% in size. An outline of the steps:
as §2

Assay [8] is described as follows: Quantitative High-Throughput drug screen in 47 multiple myeloma cell lines against the NCATS MIPE library collection: OCIMY1_PLB cell viability assay (AID 1918979). Note: nearly all actives have a fitted effect of over 35% in size. An outline of the steps:
as §2

A short description of assay [9]: Quantitative High-Throughput drug screen in 47 multiple myeloma cell lines against the NCATS MIPE library collection: MM1S_ATCC cell viability assay (AID 1918980). Note: nearly all actives have a fitted effect of over 45% in size. The essentials:
as §2

Assay [10] can be described thus: Quantitative High-Throughput drug screen in 47 multiple myeloma cell lines against the NCATS MIPE library collection: MM1R_ATCC cell viability assay (AID 1918981). Note: nearly all actives have a fitted effect of over 35% in size. An outline of the steps:
as §2

Results filed as inconclusive are left out. Active and inactive are the calls of the source. Calls come from the whole dose curve; as a rule, active = well fitted curve in the direction sought with a large enough effect; inconclusive = small, poorly fitted or top-dose-only effect, or another doubt; inactive = no such curve, though single readings can be large; an effect the other way counts as inactive or inconclusive.
Potency is the fitted concentration of half-maximal effect.

With `COc1nccc(-c2c(-c3ccc(F)cc3)ncn2C2CCNCC2)n1`, the Potency entry in [1], in assay [2] and in [3] was “inactive” throughout. Besides, the Potency in [4] was 13.2 µM (active).

As to `COC(=O)Nc1ccc(-c2nc(N3CCOCC3)c3cnn(C4CCN(C(=O)OC)CC4)c3n2)cc1`, the Potency in assay [1] was 1.66 µM (active); in assay [2] it was 0.0148 µM (active); in assay [5] it was 0.0526 µM (active); in assay [3], 1.66 µM (active); in [4] it was 0.418 µM (active); in assay [6], 1.48 µM (active). In addition, the Potency in assay [7] was 0.0372 µM (active); in [8], 5.26 µM (active); in assay [9], 0.0066 µM (active); in [10], 0.743 µM (active).

Regarding `CC[C@H](NC(=O)[C@H](C)NC)C(=O)N1C[C@@H](O)C[C@H]1Cc1c(-c2[nH]c3cc(F)ccc3c2C[C@H]2C[C@H](O)CN2C(=O)[C@H](CC)NC(=O)[C@H](C)NC)[nH]c2cc(F)ccc12`, the Potency in assay [1] was 11.8 µM (active); in assay [2] it was 4.69 µM (active); in assay [5], 0.526 µM (active); in assay [7], 20.9 µM (active); in assay [9], 3.32 µM (active); in [10] it was 0.418 µM (active). Also, the Potency result in assay [6] is “inactive”.

As for `Nc1[nH]nc2nnc(-c3c(-c4ccccc4)nn4ccccc34)cc12`, the Potency in assay [1] is 2.35 µM (active); in [2], 2.09 µM (active); in assay [7] it was 3.72 µM (active); in [9], 0.264 µM (active); in assay [10], 23.5 µM (active). In addition, the Potency result in [3] was “inactive”.

Take `Nc1ncnc2c1c(-c1cccc(OCc3ccccc3)c1)cn2C1CC(CN2CCC2)C1` (stereo unspecified): the Potency was 16.6 µM (active) in assay [1]; 3.72 µM (active) in assay [2]; 4.69 µM (active) in assay [3]; 2.96 µM (active) in [4]; 0.418 µM (active) in assay [7]; 2.96 µM (active) in [9]. The Potency in assay [10] was 4.69 µM (active).

For `O=C1NC(=O)C(c2cnc3ccccn23)=C1c1cn2c3c(cccc13)CN(C(=O)N1CCOCC1)CC2`, the Potency in [1] was 0.001 µM (active); in assay [2] it was 3.72 µM (active); in assay [3], 0.0235 µM (active); in assay [10], 3.32 µM (active).

`Cc1ccccc1C(=O)c1ccc(Nc2ccc(Br)cc2N)cc1Cl`: the Potency in assay [1] was 7.43 µM (active); in assay [2], 14.8 µM (active); in [3], 5.26 µM (active); in [4] it was 16.6 µM (active); in assay [7], 23.5 µM (active); in assay [9], 6.62 µM (active).

Consider `O=C(c1ccc(F)c(F)c1Nc1ccc(I)cc1F)N1CC(O)([C@H]2CCCCN2)C1`, for which the Potency in assay [1] was 16.6 µM (active); in [2] it was 0.372 µM (active); in assay [3], 23.5 µM (active); in [9], 18.7 µM (active); in assay [10], 23.5 µM (active).

Turning to `COc1c(C)c2c(c(O)c1CC=C(C)CCC(=O)OCCN1CCOCC1)C(=O)OC2`, the Potency in [1] was 3.72 µM (active); in assay [6], 2.96 µM (active); in [8], 10.5 µM (active); in assay [9] it was 6.62 µM (active); in [10], 11.8 µM (active). Further, the Potency entry in assay [2] and in [3] was “inactive” each time.

On to `CCOC(=O)N1c2ccc(C(F)(F)F)cc2[C@@H](N(Cc2cc(C(F)(F)F)cc(C(F)(F)F)c2)C(=O)OC)C[C@H]1CC`, for which the Potency entry in assay [1] and in [2] was “inactive” throughout. Moreover, the Potency in assay [3] is 3.32 µM (active); in [4] it was 8.33 µM (active); in assay [7], 8.33 µM (active); in [8], 16.6 µM (active); in assay [10], 2.96 µM (active).

Regarding `O=C(CC12CC3CC(CC(C3)C1)C2)Nc1cccc2nc(NCCNCCO)ccc12`, the Potency is 9.35 µM (active) in assay [1]; 6.62 µM (active) in assay [2]; 18.7 µM (active) in assay [3]; 2.35 µM (active) in assay [7]; 8.33 µM (active) in assay [9]; 20.9 µM (active) in assay [10].

Consider `Cc1ccccc1-n1c(Cn2nc(-c3cccc(O)c3)c3c(N)ncnc32)nc2cccc(C)c2c1=O`, for which the Potency in assay [1] was 0.935 µM (active); in assay [2], 5.26 µM (active); in [3], 11.8 µM (active); in assay [4], 18.7 µM (active); in [7] it was 14.8 µM (active); in assay [9], 1.32 µM (active). Further, in [10], the Potency is 9.35 µM (active).

`N#CC(c1ccnc(NCCc2cccnc2)n1)c1nc2ccccc2s1` (stereo unspecified): the Potency is 4.18 µM (active) in assay [1]; 14.8 µM (active) in [2]; 20.9 µM (active) in assay [4]; 7.43 µM (active) in assay [7]; 18.7 µM (active) in assay [10]. The Potency entry in assay [6] and in assay [8] was “inactive” in each case.

Take `CCN1CCC(n2cc(CNc3cc(Cl)c4ncc(C#N)c(Nc5ccc(F)c(Cl)c5)c4c3)nn2)CC1`: the Potency was 8.33 µM (active) in [1]; 16.6 µM (active) in assay [2]; 8.33 µM (active) in [3]; 14.8 µM (active) in assay [4]; 20.9 µM (active) in assay [7]; 16.6 µM (active) in [9]. The Potency in assay [10] was 8.33 µM (active).

In the case of `Nc1nc(Cl)nc2c1ncn2[C@@H]1O[C@H](CO)[C@@H](O)[C@H]1F`, the Potency in [1] is 0.833 µM (active); in assay [2], 0.0264 µM (active); in [4] it was 2.09 µM (active); in assay [7], 0.0332 µM (active).

With `CN(C(Cc1ccc(OS(=O)(=O)c2cccc3cnccc23)cc1)C(=O)N1CCN(c2ccccc2)CC1)S(=O)(=O)c1cccc2cnccc12` (stereo unspecified), the Potency in assay [1] is 5.26 µM (active); in assay [2], 2.64 µM (active); in [3], 14.8 µM (active); in assay [4], 5.9 µM (active); in assay [7], 16.6 µM (active); in assay [9], 5.26 µM (active). Moreover, in assay [10], the Potency is 16.6 µM (active).

On to `Cc1[nH]c(C=C2C(=O)Nc3ccc(S(=O)(=O)N(C)c4cccc(Cl)c4)cc32)c(C)c1C(=O)N1CCN(C)CC1`, for which the Potency in [1] is 7.43 µM (active); in assay [2], 5.26 µM (active); in assay [3], 23.5 µM (active); in assay [4], 18.7 µM (active); in assay [7], 11.8 µM (active); in assay [9], 26.4 µM (active). Further, the Potency in assay [10] was 23.5 µM (active).

With `CCC(=C(CC)c1ccc(O)cc1)c1ccc(O)cc1`, the Potency in [1] is 13.2 µM (active); in assay [3] it was 13.2 µM (active); in [7], 16.6 µM (active); in assay [9] it was 14.8 µM (active); in assay [10] it was 14.8 µM (active). Besides, the Potency result in assay [2] is “inactive”.

For `C=CCc1cccc(C=NNC(=O)CN2CCN(Cc3ccccc3)CC2)c1O`, the Potency is 4.18 µM (active) in assay [1]; 20.9 µM (active) in assay [2]; 16.6 µM (active) in assay [4]; 26.4 µM (active) in assay [7]; 8.33 µM (active) in [8]; 9.35 µM (active) in assay [9]. Also, the Potency in assay [10] was 10.5 µM (active).
